Laboratory results reported in PubChem BioAssay (NCI).
This is part of a sample that, as a whole, favours compounds with a hit. Of some 79,000 tested, about 15% had one in any assay. Active and inactive are the calls of the source. Cut-off read from the data, not from the text of the source: active = growth inhibition above about 70%; inactive = the rest.

Tests used:
[1] = NCI Yeast Anticancer Drug Screen. Data for the wt1 strain (AID 149);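 note: 0% = growth of vehicle-treated wt1 cultures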; conditions: S. cerevisiae wt1 strain (SPY 50644) growth inhibition, stronger effect = higher value
Method in brief: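 Vehicle-normalised growth inhibition; strain wt1; compound exposure.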

[2] = NCI Yeast Anticancer Drug Screen. Data for the rad50EPP+ strain (AID 151);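 note: 0% = growth of vehicle-treated control cultures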; conditions: S. cerevisiae rad50 mutant strain, stronger effect = higher value
Method in brief: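 Read-out is yeast growth inhibition relative to vehicle; cells used were the rad50EPP+ strain.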

[3] = NCI Yeast Anticancer Drug Screen. Data for the mgt1 strain (AID 153); conditions: S. cerevisiae mgt1 mutant growth inhibition, stronger effect = higher value
Method in brief: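 Measured: inhibition of mgt1 yeast growth by compound, normalized to vehicle-treated cultures.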

[4] = NCI Yeast Anticancer Drug Screen. Data for the rad50 strain (AID 155);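 note: 0% = growth of vehicle-only cultures of the same strain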; conditions: S. cerevisiae rad50 strain growth inhibition, stronger effect = higher value
Method in brief: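 A DNA repair-deficient yeast mutant serves as the test organism; compound-induced growth inhibition is calculated against vehicle-treated cells.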

[5] = NCI Yeast Anticancer Drug Screen. Data for the mec2-1 strain (AID 157); conditions: S. cerevisiae mec2-1 strain, stronger effect = higher value
Method in brief: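 Using mec2-1 yeast: add compound, measure growth, express inhibition versus vehicle-treated cultures.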

[6] = NCI Yeast Anticancer Drug Screen. Data for the rad14 strain (AID 159);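 note: 0% = growth of vehicle-treated control cultures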; conditions: S. cerevisiae rad14 strain growth inhibition, stronger effect = higher value
Method in brief: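 Vehicle-treated cultures served as the baseline for growth inhibition of a DNA repair-mutant yeast strain exposed to each compound.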

[7] = NCI Yeast Anticancer Drug Screen. Data for the sgs1 mgt1 strain (AID 161);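 note: 0% = growth of cultures given vehicle only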; conditions: S. cerevisiae sgs1 mgt1 strain, stronger effect = higher value
Method in brief: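 Percent growth inhibition was derived by comparing compound-exposed mutant yeast with vehicle-exposed cultures. The strain carries alterations in DNA damage repair.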

[8] = NCI Yeast Anticancer Drug Screen. Data for the CLN2oe strain (AID 163);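 note: 0% = growth of vehicle-only control cultures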; conditions: S. cerevisiae CLN2oe strain, stronger effect = higher value
Method in brief: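 Whole-cell yeast growth assay. A strain engineered for altered cell-cycle control received compound, and inhibition relative to vehicle-treated cultures was recorded.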

[9] = NCI Yeast Anticancer Drug Screen. Data for the cln2 rad14 strain (AID 165);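 note: 0% = growth equal to vehicle treated cultures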; conditions: S. cerevisiae cln2 rad14 strain, stronger effect = higher value
Method in brief: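 Yeast strain cln2 rad14, bearing defects in cell cycle control and DNA repair, serves as the test system; values reflect growth inhibition compared with vehicle.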

[10] = NCI Yeast Anticancer Drug Screen. Data for the bub3 strain (AID 167); conditions: S. cerevisiae bub3 mutant strain, stronger effect = higher value
Method in brief: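 Inhibition values come from growth of compound-treated mutant yeast normalised to vehicle-treated controls.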

[11] = NCI Yeast Anticancer Drug Screen. Data for the wt2 strain (AID 169);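 note: 0% = growth of vehicle-treated yeast cultures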; conditions: S. cerevisiae wt2 strain growth inhibition, stronger effect = higher value
Method in brief: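 Treated yeast vs. vehicle-treated yeast: growth inhibition determined.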

[12] = NCI Yeast Anticancer Drug Screen. Data for the mlh1 strain (AID 171);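 note: 0% = growth of vehicle-treated control cultures of the same strain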; conditions: S. cerevisiae mlh1 strain growth inhibition, stronger effect = higher value
Method in brief: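 A yeast strain with a defined genetic lesion serves as the test organism. Cultures receive compound or vehicle, and growth is measured.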

[13] = NCI Yeast Anticancer Drug Screen. Data for the sgs1 strain (AID 173);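 note: 0% = growth of vehicle-only control cultures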; conditions: S. cerevisiae sgs1 mutant, stronger effect = higher value
Method in brief: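 A genetically defined yeast mutant is incubated with the test compound, and its growth is compared to that of the same strain given vehicle.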

[14] = NCI Yeast Anticancer Drug Screen. Data for the mlh1 rad18 strain (AID 175); conditions: S. cerevisiae mlh1 rad18 strain growth inhibition, stronger effect = higher value
Method in brief: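 Steps: expose repair-defective yeast to compound; measure growth; express inhibition against vehicle-treated controls.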

[15] = NCI Yeast Anticancer Drug Screen. Data for the rad18 strain (AID 177); conditions: S. cerevisiae rad18 mutant growth inhibition, stronger effect = higher value
Method in brief: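 Measured value is growth inhibition of a yeast strain bearing a DNA repair alteration, referenced to vehicle-treated cells.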

[16] = at 5.0 µM (retest, dose inferred, filed as 0.5)
[17] = at 50.0 µM (retest, dose inferred, filed as 5.0)

Measured: growth inhibition

COC(=O)c1c(C)ccc2c(O)c3c(cc12)C(=O)c1c2c(cc(O)c1C3=O)C1(C)OC(C)(O2)C(O)C(N(C)C)C1O (stereo not drawn)
inactive: [1]; at 1.2 µM 5% | [1]; at 3.7 µM 1% | [1]; at 11.0 µM 22% | [2]; at 1.2 µM -2% | [2]; at 3.7 µM 17% | [2]; at 11.0 µM 51% | [2]; at 100.0 µM 67% | [3]; at 1.2 µM 0% | [3]; at 3.7 µM 10% | [3]; at 11.0 µM 23% | [4]; at 1.2 µM 4% | [4]; at 3.7 µM 35% | [4]; [16] 10% | [5]; at 1.2 µM -3% | [5]; at 3.7 µM 3% | [5]; [16] 6% | [6]; at 1.2 µM 0% | [6]; at 3.7 µM 18% | [7]; [16] -11% | [8]; at 1.2 µM -7% | [8]; at 3.7 µM 0% | [8]; at 11.0 µM 39% | [9]; [16] 39% | [10]; at 1.2 µM -4% | [10]; at 3.7 µM -2% | [10]; [16] -19% | [10]; at 11.0 µM 64% | [11]; at 1.2 µM -1% | [11]; at 3.7 µM 4% | [11]; at 11.0 µM 39% | [12]; at 1.2 µM 2% | [12]; at 3.7 µM 19% | [12]; at 11.0 µM 68% | [13]; at 1.2 µM 0% | [13]; at 3.7 µM 7% | [13]; at 11.0 µM 44% | [14]; [16] 1% | [15]; at 1.2 µM 1% | [15]; at 3.7 µM 25%
active: [1]; at 33.0 µM 79% | [1]; at 100.0 µM 94% | [2]; at 33.0 µM 74% | [3]; at 33.0 µM 95% | [3]; at 100.0 µM 94% | [4]; at 11.0 µM 90% | [4]; at 33.0 µM 92% | [4]; [17] 98% | [4]; at 50.0 µM 97% | [4]; at 100.0 µM 84% | [5]; at 11.0 µM 70% | [5]; at 33.0 µM 97% | [5]; [17] 98% | [5]; at 50.0 µM 95.5% | [5]; at 100.0 µM 88% | [6]; at 11.0 µM 98% | [6]; at 33.0 µM 95% | [6]; at 100.0 µM 89% | [7]; [17] 95% | [7]; at 50.0 µM 97.8% | [8]; at 33.0 µM 94% | [8]; at 100.0 µM 92% | [9]; [17] 97% | [9]; at 50.0 µM 92.9% | [10]; at 33.0 µM 96% | [10]; [17] 98% | [10]; at 50.0 µM 95.7% | [10]; at 100.0 µM 89% | [11]; at 33.0 µM 97% | [11]; at 100.0 µM 94% | [12]; at 33.0 µM 97% | [12]; at 100.0 µM 95% | [13]; at 33.0 µM 96% | [13]; at 100.0 µM 91% | [14]; [17] 98% | [14]; at 50.0 µM 96.5% | [15]; at 11.0 µM 80% | [15]; at 33.0 µM 95% | [15]; at 100.0 µM 88%
